# Hit rate of the full screen: of about 320,000 compounds, about 1,300 (0.41%) were called active. About 3% were inconclusive and are not listed. The rule behind the calls is not given here. A selection follows. Potency and affinity values are given separately.
# Experiment: growth inhibition of non-replicating M. tuberculosis (AID 488890);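 note: plate controls were DMSO cells for no effect and high antibiotic wells for full effect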
# Settings: Mycobacterium tuberculosis non-replicating, at 25 µM, stronger effect = higher value
row,Structure (SMILES),inhibition [%]
1,CC(Oc1ccccc1)C(=O)OCC(=O)Nc1ccc2c(c1)OCO2 (stereo unspecified),23.9
2,CCOC(=O)c1sc2nc(C)nc(N3CCN(S(=O)(=O)c4ccccc4)CC3)c2c1C,34.9
3,CCOC(=O)c1c(-c2ccccc2Cl)cn2ccccc12,3.48
4,CCCCn1c(=O)[nH]c(=O)c2c1nc(-c1ccc(C(F)(F)F)cc1)n2C,2.06
5,C=CCn1c(CCC)nc2ccccc21,59.2
6,Cc1ccc(CNC(=O)COC(=O)CSc2ccc(Br)cc2C)cc1,71.4
7,CN(CC(=O)Nc1cccc(F)c1)C(=O)c1ccccc1OCC(=O)Nc1cccc(C(F)(F)F)c1,1.32
8,CCc1cc2cc(C)ccc2nc1SCC(=O)NNC(=O)c1ccco1,-31.6
9,O=C(O)c1cccc(S(=O)(=O)N2CCC(n3nnc4cc(C(F)(F)F)ccc43)CC2)c1,3.59
10,CC(=O)c1cccc(NC(=O)N(c2ccccc2)c2ccccc2)c1,4.45
11,Cc1ccc(S(=O)(=O)NCCc2nnc3ccc(SCC(=O)Nc4nc(C)cs4)nn23)cc1,-6.91
12,CC1=CC(C)(C)Nc2ccc(OC(=O)CCN3C(=O)c4ccccc4C3=O)cc21,19
13,CC1=CC(C)(C)Nc2ccc(OC(=O)CN3C(=O)c4cccc5cccc(c45)C3=O)cc21,78.9
14,COc1ccc([C@H]2CC(=O)C=C(c3cccc(OC(F)(F)F)c3)C2)cc1,24.7
15,NC(=O)Nc1cc(Cl)ccc1Cl,-13.6
16,NC(=O)N/N=C1\CCS(=O)(=O)c2ccc(F)cc21,1.74
17,S=C(NC1CCCCCC1)NC1CCCC1,71.8
18,c1ccc(-c2nc3ccccc3[nH]2)nc1,20.2
19,O=c1[nH]c(-c2ccncc2)nc2ccccc12,26.6
20,O=C(COc1ccc(/C=N/NC(=O)C(=O)N2CCCCCC2)cc1)Nc1ccccc1Cl,74.1
21,Cc1ccc(C)c(S(=O)(=O)NCC(c2ccco2)N2CCc3ccccc3C2)c1 (stereo unspecified),10.8
22,CC(NC(=O)c1ccc(N(C)C)c([N+](=O)[O-])c1)c1ccc(-n2ccnc2)cc1 (stereo unspecified),8.22
23,COc1ccc(C(=O)NC(C)c2ccc(-n3ccnc3)cc2)cc1[N+](=O)[O-] (stereo unspecified),6.19
24,O=C(Nc1ccccc1C(F)(F)F)c1ccsc1,-9.54

row,Structure (SMILES),inhibition [%]
1,CN(Cc1cnn(C)c1)Cc1nc(COc2ccccc2)no1,12.5
2,COc1ccc(OC)c(NC(=O)CSC2=NN3CCCC(=O)N=C3S2)c1,-10.2
3,O=C(CNCc1ccco1)Nc1ccccc1-n1cccc1,5.71
4,O=C(NCC(c1ccco1)N1CCN(c2ccccc2)CC1)C(=O)NC1CCCCC1 (stereo unspecified),-8.96
5,Cc1cc2c(cc1C)N(C(=O)CSC1=NCCS1)C(C)(C)c1ssc(=S)c1-2,27.9
6,Cn1c(O)c(N=NC(=O)c2cc(-c3cccs3)nc3ccccc23)c2ccccc21,-7.82
7,CCOC(=O)c1cc(=O)c2ccc(OCC(=O)Nc3ccccc3)cc2o1,0.19
8,O=C(COc1cc(O)c2c(=O)cc(-c3ccccc3)oc2c1)c1ccccc1,-7.87
9,Cc1ccc(OCC(=O)OCC(=O)c2ccccc2)cc1C,20.6
10,COc1ccc(C(=O)c2ccccc2)c(O)c1,26.2
11,O=C(COc1ccc2oc(-c3ccccc3)cc(=O)c2c1)Nc1ccccc1,52.2
12,CC(C)(C)OC(=O)COc1cc(O)c2c(=O)cc(-c3ccccc3)oc2c1,53.9
13,NC(=O)c1ccc(NC(=O)CN2CCOCC2)cc1,-9.52
14,Oc1ccc(/C=N/NP(=S)(c2ccccc2)c2ccccc2)c(O)c1O,-2.4
15,COc1ccc(OC)c(/C=C/C(=O)OCC(=O)NCc2cccs2)c1,22.8
16,N#Cc1cnn2c(N)c(-c3ccc(Cl)cc3)cnc12,-16.2
17,CCn1c(CC(=O)Nc2ccc(C)cc2)nnc1SCC(=O)N1CCN(c2ccccc2)CC1,21
18,COC(=O)c1cc(/C=C/c2ccccc2)[nH]n1,15.2
19,Cc1cc(NC(=O)/C=C/c2ccccc2)no1,17.2
20,Cc1cccc(C)c1NC(=S)NCCCN1CCCC1=O,-28.2
21,CCOc1ccc(N(CC(=O)Nc2ccc(OC)cc2OC)S(=O)(=O)c2c(C)[nH]c(=O)[nH]c2=O)cc1,25.1
22,O=c1c2cnn(-c3ccccc3)c2nc(-c2cccs2)n1-c1ccc(Br)cc1,8.85
23,O=c1oc(-c2cccs2)nc2ccccc12,48.8
24,N#Cc1c(NCCCO)nc(NCc2ccccc2)c2c1CCN(Cc1ccccc1)C2,26.6

row,Structure (SMILES),inhibition [%]
1,O=C(NNC(=O)C12CC3CC(CC(C3)C1)C2)c1ccncc1,4.55
2,C/C(=N\NC(=O)c1ccccn1)C12CC3CC(CC(C3)C1)C2,54.4
3,O=C(OCC(=O)C12CC3CC(CC(C3)C1)C2)c1cnccn1,17.7
4,O=C(COC(=O)c1ccccn1)NC12CC3CC(CC(C3)C1)C2,30.9
5,CC(C)N1CCN(Cc2nc3ccccc3s2)CC1CCO (stereo unspecified),8.77
6,Cc1cc(C)c2cc(C(=O)Nc3ccc4c(c3)OCO4)[nH]c2c1,-16.4
7,CCOC(=O)c1c(NC(=O)C(C)N2CCN(S(=O)(=O)c3cccs3)CC2)sc2c1CCC(C)C2 (stereo unspecified),-4.48
8,Cc1ccc(-c2cc(-c3ccc(C)cc3)[n+](C)o2)cc1,24.7
9,COc1ccc(/C=C/C(=O)Oc2ccc(C)cc2)cc1,65.3
10,CC1Cc2ccccc2N1C(=O)CCS(=O)(=O)c1cccs1 (stereo unspecified),15.3
11,COc1ccc(CCNC(=O)Cc2ccc(OC)c(OC)c2)cc1OC,13.8
12,O=C(OCc1cccc([N+](=O)[O-])c1)c1cnccn1,17.7
13,O=C(OCc1cc([N+](=O)[O-])cc2c1OCOC2)c1ccc2ccccc2n1,74.8
14,COc1ccc(C(C)=O)cc1COC(=O)c1cc(C)nc2ccccc12,7.17
15,O=C(Cc1ccccc1[N+](=O)[O-])OCc1cccc([N+](=O)[O-])c1,34.7
16,COc1ccc(C(C)=O)cc1COC(=O)c1cc2ccccc2cc1O,2.94
17,Nc1ccccc1C(=O)OCc1ccc([N+](=O)[O-])cc1,3.01
18,c1ccc(OCCn2cnc3ccccc32)cc1,1.01
19,CSc1ccccc1OCc1cc(C(=O)N(Cc2nccn2C)C(C)C)no1,-13.1
20,Cc1ccnc(Nc2nc(-c3sc(C)nc3C)cs2)c1,36.1
21,O=C(NCc1cccnc1)c1cccc(F)c1,-1.31
22,CCn1cc(C(=O)OCC(=O)NCc2ccc3c(c2)OCO3)c(=O)c2ccc(C)nc21,40.4
23,CCC(C(=O)Nc1ccc2c(c1)OCCO2)n1nnc2ccccc2c1=O (stereo unspecified),6.85

# — PubChem BioAssay AID488890 (Southern Research Specialized Biocontainment Screening …, 2010)
